Assay results from PubChem BioAssay (NCI).
Compounds without any hit were thinned out: in the full panel of roughly 83,000, 20% have a hit.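 In brief: 96-well plates, 48 h treatment, single concentration, percent growth endpoint.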 A number with no mark means an inactive call. The source made the active and inactive calls. The calls were made as follows: active = growth percent below 10; inactive = the rest.

Columns and labels:
Experiment in all cases: NCI-60 one-dose screen, 48 h (100 = growth as untreated, 0 = no growth, -100 = all killed)
Conditions in all cases: 10 µM unless noted
NCI-H23 lung = test system: NCI-H23 lung
NCI-H226 lung = test system: NCI-H226 lung
NCI-H322M lung = test system: NCI-H322M lung
HOP-62 NSCLC = test system: HOP-62 NSCLC
NCI-H460 lung = test system: NCI-H460 lung
HOP-92 NSCLC = test system: HOP-92 NSCLC
NCI-H522 lung = test system: NCI-H522 lung
A549/ATCC NSCLC = test system: A549/ATCC NSCLC
786-0 renal = test system: 786-0 renal
COLO 205 colon = test system: COLO 205 colon

| SMILES | growth (NCI-H23 lung) | growth (NCI-H226 lung) | growth (NCI-H322M lung) | growth (HOP-62 NSCLC) | growth (NCI-H460 lung) | growth (HOP-92 NSCLC) | growth (NCI-H522 lung) | growth (A549/ATCC NSCLC) | growth (786-0 renal) | growth (COLO 205 colon) |
| --- | --- | --- | --- | --- | --- | --- | --- | --- | --- | --- |
| O=C(Nc1ccc(C(=O)/C=C/c2ccc(N3CCOCC3)cc2)cc1)Nc1ccc([N+](=O)[O-])cc1 | 83.4% | 45% | 63.1% | 105% | 67.9% | 120% | 84.1% | 81.3% | 111% | 109% |
| Cc1ccc2c(c1)C(C)Cc1c(Cl)ncnc1N2C (stereo not given) | 20.7% | -7.14% (active) | 32.3% | 17.5% | 30.6% | 28.9% | 69% | 16.4% | 1.48% (active) | -56.1% (active) |
| CC1Cc2c(Cl)ncnc2N(C)c2ccccc21 (stereo not given) | 18.6% | 1.16% (active) | 26.8% | 22.8% | 21.2% | 26% | 57.7% | 16.6% | 4.7% (active) | -81.1% (active) |
| O=C(NCCCNC(=O)OCc1ccc2c(Br)cc(Br)c(O)c2n1)OCc1ccc2c(Br)cc(Br)c(O)c2n1 | -46.3% (active) | 2.3% (active) | 32.7% | -19.1% (active) | 4.8% (active) | -80.3% (active) | -60.9% (active) | 6.61% (active) | -58.9% (active) | -76.8% (active) |
| CCOC(=O)c1ccc2nc(-c3c(C)nn(-c4ccccc4)c3N3CCOCC3)[nH]c2c1 | 95.2% | 73.3% | 102% | 85.6% | 97% | 79.8% | 87.2% | 94.5% | 104% | 114% |
| O=[N+]([O-])c1cccc(N=NNc2cccc([N+](=O)[O-])c2)c1 | 95.2% | 108% | 101% | 110% | 100% | 64.4% | 78% | 86.7% | 90.4% | 113% |
| CCCCCCCCN(CCCCCCCC)CC(O)c1ccc(Cl)c(C)c1Cl (stereo not given) | 65% | 94.4% | 81.8% | 89.3% | 72.8% | 71.2% | 65.6% | 78% | 91.7% | 60.5% |
| COc1ccc(NC(=O)Nc2ccc(-c3cccnc3)cc2N2CCC(CO)CC2)cc1 | 27.1% | 86.8% | 59.1% | 54% | 60.1% | 78.1% | 25.2% | 41% | 30.8% | 70% |
| COc1ccc(-c2c(C)nn3c(NCCN4CCOCC4)cc(C)nc23)cc1OC | 102% | 94.2% | 102% | 95% | 103% | 108% | 106% | 96.6% | 94.7% | 111% |
| CCCOc1ccc(-c2nc(-c3ccc(N)cc3)cs2)cc1 | 96.8% | 111% | 103% | 107% | 98% | 94.4% | 89.3% | 93.5% | 87.1% | 143% |
| Cn1cc(-c2noc(-c3cn(C)c4ncc(F)cc34)n2)c2ccccc21 | 75.1% | 76.7% | 41.3% | 36.3% | 22.9% | 62% | 66.2% | 37.9% | 33.6% | 66.7% |
| COc1ccc2c(c1)C(C)Cc1c(ncnc1-n1cnc3ccccc31)N2C (stereo not given) | 32.3% | 41.5% | 54.9% | 24.1% | 11.8% | 45.1% | -18.9% (active) | 21.4% | 29% | -28.7% (active) |
| COc1c(B(O)O)cccc1-c1nc2ccc3[nH]ncc3c2c2c1CCC2 | 75.5% | 68.3% | 57.6% | 48.7% | 47.9% | 72.1% | 62.7% | 60.2% | 55.7% | 66.2% |
| COc1cc2c(cc1OCCCN1CCN(CCCOc3cc4c(cc3OC)C(=O)N3C[C@H](F)C[C@H]3C=N4)CC1)N=C[C@@H]1C[C@@H](F)CN1C2=O | 10.5% | 17.2% | -23.6% (active) | 27.6% | 1.24% (active) | -6.06% (active) | -48.8% (active) | 6.52% (active) | 12.4% | -47.1% (active) |
| O=[N+]([O-])c1cc(CCl)ccc1OCCBr | 102% | 94.8% | 104% | 105% | 101% | 98.6% | 96.1% | 104% | 103% | 107% |
| CCc1cccc(Cl)c1 | 111% | 99.2% | 108% | 103% | 110% | 93.2% | 92.9% | 98.8% | 105% | 117% |
| CC(=O)OC[C@]12CC[C@@H]([C@@H](C)C(N)=O)[C@@H]1[C@H]1CC[C@@H]3[C@@]4(C)CC[C@H](OC(C)=O)C(C)(C)[C@@H]4CC[C@@]3(C)[C@]1(C)CC2 | -40.3% [100 µM] (active) | -58.5% [100 µM] (active) | -78.2% [100 µM] (active) | -73% [100 µM] (active) | -61.8% [100 µM] (active) | -83.1% [100 µM] (active) | -61.1% [100 µM] (active) | 9.89% [100 µM] (active) | -74% [100 µM] (active) | -53% [100 µM] (active) |
| C#CCNC(=O)CC[C@]1(C)[C@H]2CC[C@@H]3[C@@H]([C@@](C)(O)CCC=C(C)C)CC[C@@]3(C)[C@]2(C)CC[C@H]1C(=C)C | 16.3% [100 µM] | 51.5% [100 µM] | 75.7% [100 µM] | 51.5% [100 µM] | 33.7% [100 µM] | -25.5% [100 µM] (active) | -73.1% [100 µM] (active) | 37.7% [100 µM] | -67.9% [100 µM] (active) | 42.7% [100 µM] |
| CCOC(=O)CCC[P+](c1ccccc1)(c1ccccc1)c1ccccc1 | 87.9% | 108% | 96.4% | 99.8% | 82.2% | 71.4% | 63.1% | 90.7% | 101% | 71.6% |
| CCOc1cc(/C=N\NC(=O)N/N=C/c2ccc(O)c(OCC)c2)ccc1O | 33% | 55.5% | 50.7% | 38.9% | 11.8% | 80.7% | -18.6% (active) | 59.4% | 28.6% | 42.7% |
| O=C(CCN1CCCCC1)c1ccc(Cl)cc1 | 110% | 94.6% | 99.9% | 100% | 97.8% | 83.1% | 95.8% | 109% | 103% | 107% |
| N#Cc1ccc(-c2ccc(COc3ccc(CC4SC(=O)NC4=O)cc3)cc2)cc1 (stereo not given) | 50.7% | 86.5% | 89.7% | 67.1% | 69.5% | 66.8% | 43.8% | 48.1% | 83% | 103% |
| CCCCCCSc1ncnc2nc[nH]c12 | 92.4% | 85.5% | 99.9% | 95.6% | 94.5% | 68.3% | 86.3% | 96.1% | 89.7% | 95.2% |
| Cc1ccc(S(=O)(=O)Oc2ccc(Br)cc2Br)cc1 | 88% | 85.5% | 91.2% | 76.6% | 97.2% | 82.3% | 82.1% | 64% | 86.6% | 63.9% |
